Data taken from PubChem BioAssay AID696 (Sanford-Burnham Center for Chemical Genomics, 2007).
Among all 96,000 compounds or so, about 1,200 (1.2%) were called active. Cut-off read from the data, not from the text of the source: active = activation fold above about 2; inactive = the rest. What follows is part of a selection rich in actives, with near analogues and random picks from the rest.

Each molecule was assayed against Alkaline phosphatase, placental type (Homo sapiens) (UniProt P05187) (assay: activation of human placental alkaline phosphatase – biochemical, luminescence, HTS (AID 696)). Conditions: purified PLAP enzyme, luminescent substrate read-out; at 20 µM; hits give high values.
Sequence of Alkaline phosphatase, placental type (Homo sapiens) (P05187 whole entry, looked up): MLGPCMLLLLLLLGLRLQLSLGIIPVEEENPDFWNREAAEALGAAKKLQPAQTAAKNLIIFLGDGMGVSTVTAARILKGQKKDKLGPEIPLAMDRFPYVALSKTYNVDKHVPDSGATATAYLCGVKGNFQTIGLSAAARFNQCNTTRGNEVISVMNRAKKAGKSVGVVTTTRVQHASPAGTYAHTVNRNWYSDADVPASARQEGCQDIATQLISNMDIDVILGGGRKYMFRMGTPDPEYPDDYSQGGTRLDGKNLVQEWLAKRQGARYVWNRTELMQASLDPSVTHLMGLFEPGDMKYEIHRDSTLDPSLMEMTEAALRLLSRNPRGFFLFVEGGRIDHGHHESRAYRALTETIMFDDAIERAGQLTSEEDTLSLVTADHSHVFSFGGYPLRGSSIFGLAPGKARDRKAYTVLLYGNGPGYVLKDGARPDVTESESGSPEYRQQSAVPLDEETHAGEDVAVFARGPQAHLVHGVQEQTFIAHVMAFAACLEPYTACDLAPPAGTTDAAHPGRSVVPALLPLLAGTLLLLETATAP

Question: How did the activation fold turn out when `CCOC(=O)c1c(N)n(Cc2ccccc2)c2nc3ccccc3nc12` was run?
Answer: 0.9 (inactive)

Question: With `COc1cc(Cn2c(N)c(C(=O)NCc3ccco3)c3nc4ccccc4nc32)cc(OC)c1OC` as the molecule, how does the activation fold read?
Answer: 2.1 (active)

Question: `CCOc1ccc(C2SCC(=O)Nc3c2c(C)nn3C2CCOC(C)(C)C2)cc1` (stereo not given) was tested. Which activation fold did it give?
Answer: 1.5 (inactive)

Question: Which activation fold does the source give for `CCOC(=O)c1c(N)n(CCN2CCOCC2)c2nc3ccccc3nc12` here?
Answer: 1.1 (inactive)

Question: With `Nc1ccc(C(=O)N/N=C2/CN3CCC2CC3)cc1` as the molecule, how does the activation fold read?
Answer: 0.9 (inactive)
